Source: PubChem BioAssay (National Center for Advancing Translational Sciences (NCATS))
IL1B secr inh: blocks inflammasome-driven IL-1 beta release | THP-1 LPS/ATP IL-1B secretion, AlphaLISA, 16 h; active compounds read low | activity change, % at 57.5 µM | 360,000 tested, 4.7% active | AID 743279; in the data active means activity change below about -50%; inconclusive means mostly about -30% to -49%
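Secreted IL-1B measured by AlphaLISA bead assay after 16 h compound exposure of THP-1 cells; compounds (final up to 57.5 uM) added 1 h before LPS (250 ng/mL) and ATP (1.25 mM) stimulation; lower signal means less secretion.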
TDP1 cell CPT: DT40-hTDP1 cell growth loss with CPT | chicken DT40 Tdp1-/-;hTDP1 cells + 20 nM CPT, ATP luminescence, 48 h | Potency, µM (series often up to 46.2 µM), for the others: top-dose activity change, negative = growth inhibition, actives largely listed as inhibitors | 420,000 tested, 12% active; further: potency means the concentration at half of the fitted maximal effect; nearly all actives have a fitted effect of over 55% in size
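Chicken DT40 Tdp1-/- cells complemented with human TDP1, 400 cells/well, exposed to compounds plus 20 nM camptothecin for at least 48 h at 37 C; viability read as ATP content by CellTiter-Glo luminescence.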
TDP1 cell noCPT: qHTS for Inhibitors of human tyrosyl-DNA phosphodiesterase 1 (TDP1): qHTS in cells in absence of CPT; Potency, µM (top dose mostly 46.2 µM), for inactives: at the top dose activity change, negative = growth inhibition, actives largely listed as inhibitors; 420,000 tested, 15% active; DT40 Tdp1-/- hTDP1 cells, no CPT, ATP luminescence, 48 h; further: potency means the concentration at half of the fitted maximal effect; nearly all actives have a fitted effect of over 55% in size
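Seeded 400 DT40-hTDP1 cells/well (vehicle DMSO, no 20 nM CPT); pinned compounds; ≥48 hr at 37 °C; CellTiter-Glo luminescence as viability measure.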
ELG1 DNA repair: inhibitors of ELG1-dependent DNA repair in HEK293T cells; HEK293T ELG1-luciferase reporter, luminescence, 16 h; DNA damage induced by 5-fluorouridine; Potency, µM (doses to about 46.1 µM), for inactives: at the top dose activity change, negative = inhibition, actives largely listed as inhibitors; 330,000 tested, 2.3% active; further: potency means the concentration at half of the fitted maximal effect; nearly all actives have a fitted effect of over 55% in size
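Quantitative HTS, concentration-response format. 2,000 cells/well co-treated with 5-fluorouridine and compound, 16 hr in 5% CO2 at 37 °C; ONE-Glo luminescence read after 30 min.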
HT1080NT lethal: kills 2HG-producing HT-1080-NT fibrosarcoma cells. HT-1080-NT fibrosarcoma viability, CellTiter-Glo ATP luminescence, 48 h. Potency, µM (series often up to 46.1 µM), without a hit: top-dose activity, negative = less viability, most hits filed as cytotoxic. 360,000 tested, 1.6% active;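 further: NT is the 2HG producing partner of a matched IDH1 knockdown line; potency means the concentration at half of the fitted maximal effect; 0% = DMSO-treated cells and -100% = media-only wells without cells; nearly all actives have a fitted effect of over 55% in size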
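Read-out is CellTiter-Glo luminescence after 10 minutes at room temperature, following 48 hours' compound treatment of HT-1080-NT cells (750 cells/well, RPMI, 5% FBS, 37 degrees C).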
HT1080 IDH1KD tx: kills HT-1080 cells with IDH1 knockdown; HT-1080 IDH1 knockdown viability, ATP luminescence, 48 h; Potency, µM (top dose mostly 46.1 µM), for inactives: at the highest dose activity, negative = toxicity, hits mostly cytotoxic; 360,000 tested, 2% active; AID 686971;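 further: potency means the concentration at half of the fitted maximal effect; 0% = DMSO wells and -100% = cell-free medium wells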
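IDH1KD HT-1080 cells, 750/well, RPMI + 5% FBS; compound pinned after 2 h settling; 48 h, 37 °C; CellTiter-Glo luminescence; % activity normalised to DMSO and no-cell wells; curves fitted, classed by r2 and efficacy.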
* hit, by the source's call; i = inactive; ? = inconclusive; · = not tested or not shown; [ ] = remark or other dose. This is a sample that favours compounds with a hit; in the whole collection about 19% have one here. Unless noted, the call rests on the fitted dose curve; in most records, active means well fitted curve in the direction sought with a large enough effect; inconclusive means small, poorly fitted or top-dose-only effect, or another doubt; inactive means no such curve, though single readings can be large; an effect the other way counts as inactive or inconclusive. Unless noted, on the % scale 0 is the no-effect control and ±100 the full control effect.

SMILES	IL1B secr inh	TDP1 cell CPT	TDP1 cell noCPT	ELG1 DNA repair	HT1080NT lethal	HT1080 IDH1KD tx
Cc1cc(Br)cc2c(C(=O)OCC(=O)c3ccccc3)cc(-c3ccccc3)nc12	·	-6%	9%	·	·	·
CCCCCOc1ccc(NC(=O)C(=O)NCCCn2ccnc2)cc1	22	?	18µM*	?	-7%	-15%
CC(=O)N1CCc2cc(Br)cc(S(=O)(=O)N3CCN(c4cc(C)ccc4C)CC3)c21	·	7%	4%	·	·	·
CCC(=O)c1ccc(OCC(O)Cn2nnc3ccccc32)cc1 (centres undefined)	13	-8%	-21%	?	0%	0%
CCN(CC)CCCNC(=O)c1ccc(CS(=O)(=O)c2ccccc2OC)o1	-4	0%	25%	?	-2%	0%
O=C(NCc1ccc(F)c(F)c1)c1ccc(-c2ccc(F)c(F)c2)c2ccoc12	?	18µM*	21µM*	·	-24%	-12%
COC1=C(Nc2ccccc2)C(=O)c2ccccc2C1=O	?	12µM*	12µM*	1%	?	13µM*
COc1ccc(S(=O)(=O)Nc2ccc(C)cc2)cc1N(C)S(=O)(=O)c1ccc(Cl)cc1	-60*	23µM*	18µM*	?	?	-17%
CN1CCN(C(=O)c2cnn(-c3cccc(Cl)c3)c2C2CCN(C(=O)OC(C)(C)C)CC2)CC1	·	-1%	-22%	·	·	·
Cc1cc(C(=O)N2CCN(c3cc(Cl)ccc3C)CC2)c2c(C)nn(-c3ccccc3)c2n1	·	21µM*	?	·	·	·
CC(Oc1ccc(Br)cc1)C(=O)NCCCN1CCCC1=O (centres undefined)	2	3%	-1%	-14%	-1%	10%
CCCCn1nc(C(=O)NC2=NCCS2)c2ccccc2c1=O	-9	2%	-24%	?	2%	6%
CCCCC1=CC2=CC(=O)C(C)(OC(=O)CC)C(=O)C2=CN1c1ccccc1 (centres undefined)	0	?	16µM*	-3%	4%	1%
COc1cccc(CNC(=O)c2ccc3c(c2)nc2n3CCC(C)C2)c1 (centres undefined)	·	-12%	-21%	·	·	·
COc1ccc2c(c1)OC(C)(C)C(c1ccccc1)C2c1ccc(OCCN2CCCC2)cc1 (centres undefined)	·	21µM*	27µM*	·	·	·
O=C(Nc1ccc(Cl)cc1)c1cc(S(=O)(=O)N2CCCc3ccccc32)ccc1F	·	16µM*	15µM*	·	·	·
CC1Cc2ccccc2N1Cc1cc(=O)c(OCC(=O)Nc2ccccc2)co1 (centres undefined)	-6	?	?	?	-9%	-1%
COc1ccc(C2=CC(=O)C[C@H](c3ccc(F)cc3)C2)c(F)c1F	?	?	?	?	-12%	-2%
COc1cccc(CNC(=O)c2c(OC)cc(=O)n3c2CCN(C(=O)c2ccc(C)cc2C)CC3)c1	·	-1%[9.04 µM]	-12%	·	·	·
COc1ccc(-c2cc(C(=O)N(C)Cc3ccccc3F)c3ccccc3n2)cc1OC	?	?	18µM*	3%	-13%	-19%
COc1ccc(-c2[nH]ncc2[C@@H]2C[C@H]3CN(Cc4ccccc4C)C(=O)[C@]34CCCN24)cc1	-15	?	?	?	1%	-2%
O=C(Nc1cccc(S(=O)(=O)N2CCCC2)c1)c1ccc(Cl)nc1	7	4.6µM*	5.8µM*	9.2µM*	?	6.5µM*
CCN(CC(=O)NCc1cccs1)C(=O)CCCOc1ccc(C(C)(C)C)cc1	-9	?	?	-9%	-1%	-6%
O=S(=O)(c1ccc(Cl)cc1)c1cnc2ccccc2n1	-99*	-77%	-89%	3%	?	?
Cc1ccc(C2=NC(C)(C)N=C2SCC(=O)Nc2ccc(Cl)cc2)cc1	-106*	21µM*	?	?	?	?
SMILES	IL1B secr inh	TDP1 cell CPT	TDP1 cell noCPT	ELG1 DNA repair	HT1080NT lethal	HT1080 IDH1KD tx
O=C(CSc1nc2ccccc2[nH]1)N1CCN(c2ccc(F)cc2)CC1	-12	?	?	-8%	-1%	-3%
OC[C@@H]1CN(Cc2ccc(F)cc2)C[C@H](n2cnc3c(N4CCCC4)ncnc32)O1	-91*	?	?	·	?	22%
CCc1ccc2c(Cl)c(C(=O)N/N=C/c3c[nH]c4ccccc34)sc2c1	-50*	21µM*	?	14%	?	2%[9.24 µM]
COc1ccccc1NC(=O)CNC(c1ccccc1)c1ccccc1	7	?	?	8%	-1%	-2%
COc1ccc(C(=O)NCCN2CCOCC2)cc1S(=O)(=O)Nc1ccc(C)cc1	24	-12%	3%	6%	-2%[9.24 µM]	8%
Cc1nc(C(=O)Nc2ccccc2)sc1C(=O)Nc1ccccc1	-24	18µM*	?	?	-13%	2%
CC(C)(CNC(=O)c1cccc(NS(=O)(=O)c2ccc(Br)cc2)c1)N1CCOCC1	25	-1%	?	-5%	7%	-2%
COc1ccc(C)cc1NC(=O)C(=O)NCC(c1cccnc1)N1CCN(c2ccccc2F)CC1 (centres undefined)	·	?	18µM*	·	·	·
Cc1ccccc1CN1C[C@@H]2C[C@@H](c3cn[nH]c3-c3ccc(F)cc3)N3CCC[C@@]23C1=O	-51*	18µM*	21µM*	-6%	?	-26%
CN(C(=O)COC(=O)CNC(=O)c1sc2ccccc2c1Cl)c1ccccc1	13	-21%	-8%	-5%	10%	3%
Cc1cccc(-n2ncc(C(=O)NCc3ccco3)c2C2CCN(C(=O)OC(C)(C)C)CC2)c1	·	16µM*	?	·	·	·
COc1ccc(CN2CCCC(c3nc(C)ncc3-c3ccc(F)cc3)C2)c(OC)c1OC (centres undefined)	·	12µM*	?	·	·	·
Cc1cccc(S(=O)(=O)Nc2ccc(C)c3c2OC(C)(C)C3)c1	-1	?	?	-30%	-4%	-1%
COc1ccc(-c2cn3nc(SCC(=O)Nc4cccc(C)c4C)ccc3n2)cc1	·	15µM*	?	·	·	·
Cc1cc(C)cc(-n2c(C)c3c(C)nnc(C)c3c2C)c1	-2	8.2µM*	7.3µM*	-19%	1%	-8%
Cc1ccc(C)c(C(C)NC(=O)c2ccc(Br)o2)c1 (centres undefined)	-57*	?	?	-4%	-3%	2%
Clc1ccc(/C=N/Nc2ncnc3ccccc23)cc1Cl	-8	21µM*	21µM*	?	-2%	-18%
